PRMT1 FP inh = PRMT1 methyltransferase inhibitors, primary screen, biochemical, fluorescence polarization | recombinant PRMT1, activity-based probe fluorescence polarization | AID 652257, 2013 | Protein arginine N-methyltransferase 1 (Homo sapiens), Q99873 | 1.3% of 370,000 active | inhibition, % at 2.79 µM;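 active = inhibition above about 21% made by adding two undisclosed values, limit read from the data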
LEDGF integ inh = blockers of LEDGF/p75-dependent integrase strand transfer – biochemical, TR-FRET, high throughput, primary screen | HIV-1 integrase (with human LEDGF/p75) | TR-FRET IN-LEDGF/p75 DNA integration, Eu/Cy5 | inhibition, % at 3.7 µM | 0.64% of 370,000 active | AID 743269, 2014;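 active = inhibition above the screen-wide mean plus 3 SD, cut at about 13% in these data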;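 also: signal is the Cy5 over europium emission ratio at 671 and 618 nm; 0% = plate median of compound wells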
UHRF1 binding = UHRF1 methylated DNA binding inhibitors, primary screen, counter-screen for MBD2 inhibitor project, biochemical, TR-FRET, human UHRF1, single concentration. E3 ubiquitin-protein ligase UHRF1 (Homo sapiens), Q96T88. UHRF1 binding to methylated oligo. inhibition, % at 4.4 µM. 0.75% of 370,000 active. AID 687016, 2013; in the data active = inhibition above about 21%;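 also: UHRF1 SRA domain binding a hemimethylated CpG hairpin DNA probe; 0% = median of test compound wells and 100% = reference inhibitor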
MBD2 DNA inh = inhibitors of MBD2 binding to methylated DNA, primary screen, biochemical, TR-FRET, DNA-binding domain, human. 0.31% of 370,000 active. MBD2 binding to methylated oligonucleotide. inhibition, % at 4.4 µM. AID 686964, 2013. Methyl-CpG-binding domain protein 2 (Homo sapiens), Q9UBB5; in the data active = inhibition above about 13%
IN multimer up = HIV-1 IN multimer formation enhancers, counter-screen for LEDGF/p75 integration inhibitor project, biochemical, TR-FRET; shares compounds with LEDGF integ inh; TR-FRET HIV-1 integrase multimerization; activation, % at 7.7 µM; 17% of 2,000 active; in the data active = activation above about 8.9%
TR-FRET interf = TR-FRET optical interference artefacts, confirmation, artefact control for LEDGF/p75-dependent integration inhibitor project, biochemical, HIV-1 IN multimerization | shares compounds with LEDGF integ inh | TR-FRET optical interference counterscreen | AID 1053135, 2014 | 2,000 tested, under 10 active | inhibition, % at 7.7 µM;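 active = inhibition above the mean over all tested compounds plus 3 SD, which no compound reached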;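 also: 0% = integrase with antibodies and DMSO and 100% = antibodies without integrase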
LEDGF integ conf = inhibitors of HIV-1 IN-LEDGF/p75 DNA integration, confirmation, biochemical, TR-FRET | shares compounds with LEDGF integ inh | TR-FRET LEDGF/p75-dependent HIV-1 integration | inhibition, % at 3.7 µM | 36% of 2,000 active | AID 1053136, 2014; in the data active = inhibition above about 14%
An asterisk follows results filed as active. Most compounds without a hit are left out; they make up all but 2.5% or so of the library.

`Clc1ccc(Br)c(-c2nc3ccccc3[nH]2)c1` gave PRMT1 FP inh -3.2, LEDGF integ inh -3.0, UHRF1 binding 12.6 and MBD2 DNA inh 5.3.
For COC(=O)Cc1ccc(NC(=S)Nc2ccc(N3CCOCC3)cc2)cc1 the results were PRMT1 FP inh 3.7, LEDGF integ inh 13.5*, UHRF1 binding -1.4, MBD2 DNA inh -1.2, IN multimer up 1.3, TR-FRET interf -6.5 and LEDGF integ conf -2.5.
For C#CCN1CC(N2CCN(CCO)CC2)CS1(=O)=O (configuration not stated) the results were PRMT1 FP inh 1.1, LEDGF integ inh 1.8, UHRF1 binding -0.6 and MBD2 DNA inh -2.6.
For COC(=O)c1cccc(NC(=O)Cn2nnc3ccccc32)c1 the results were PRMT1 FP inh 1.4, LEDGF integ inh 19.2*, UHRF1 binding 3.5, MBD2 DNA inh -0.6, IN multimer up 1.0, TR-FRET interf -5.2 and LEDGF integ conf -1.3.
For CCCn1c2ccccc2c2nnc(SCc3[nH]c(=O)[nH]c3C(=O)CCCCC(=O)OCC)nc21 the results were PRMT1 FP inh 3.7, LEDGF integ inh 29.5*, UHRF1 binding -3.7, MBD2 DNA inh -4.4, IN multimer up 0.8, TR-FRET interf -4.2 and LEDGF integ conf 18.8*.
NC(=O)CSCc1cccc(Br)c1 was read as PRMT1 FP inh -2.9, LEDGF integ inh 32.9*, UHRF1 binding -2.9, MBD2 DNA inh -2.7, IN multimer up -0.1, TR-FRET interf 0.5 and LEDGF integ conf 4.8.
O=C(NCc1ccco1)c1ccc2c(c1)N(Cc1ccccc1)C(=O)CS2=O (configuration not stated) was read as PRMT1 FP inh 13.7, LEDGF integ inh -0.2, UHRF1 binding 1.1 and MBD2 DNA inh 1.7.
COc1cnc(-c2ccccn2)nc1Sc1cccc(Cl)c1 was read as PRMT1 FP inh 0.1, LEDGF integ inh 5.7, UHRF1 binding -0.1 and MBD2 DNA inh -1.3.
For O=C(CN1C(=O)NC2(CCCC2)C1=O)N1CCCSC1=Nc1ccccc1 the results were PRMT1 FP inh -2.7, LEDGF integ inh -0.1, UHRF1 binding -1.6 and MBD2 DNA inh -1.6.
O=C(O)C(Cc1ccccc1)N1C(=O)CCC1=O (configuration not stated) was read as PRMT1 FP inh -0.8, LEDGF integ inh -1.4, UHRF1 binding 0.9 and MBD2 DNA inh -0.8.

High-throughput results: PubChem BioAssay, The Scripps Research Institute Molecular Screening Center
